In PubChem BioAssay AID602288 (National Center for Advancing Translational Sciences (NCATS), 2012):
Inconclusive results are not listed. Active and inactive are the calls of the source. The call rests on the fitted dose curve; in most records, active means well fitted cell-killing curve with a large enough effect (not every such curve was filed as active); inconclusive means small, poorly fitted or top-dose-only effect, or another doubt; inactive means no such curve, though single readings can be large or run the other way.

Test: qHTS Assay for Agonists of the Relaxin Receptor RXFP1: Cytotoxicity SAR
Conditions: HEK293-RXFP1 viability, ATPLite luminescence, 72 h; series mostly up to 78.1 µM
Description: The relaxin hormone is involved in the variety of biological functions in normal tissues and diseases. The role of relaxin is well-established in female reproduction and parturition, mammary gland and endometrial development, maintenance of myometrial quiescence during pregnancy. Relaxin signaling through its G protein-coupled receptor (GPCR) RXFP1 results in ECM remodeling through regulation of collagen deposition, cell invasiveness, proliferation and overall tissue homeostasis. […] Recombinant human relaxin (rhRlx) is currently being tested in clinical trials as a protective agent in congestive heart failure, in treating severe preeclampsia, and as an anti-fibrotic agent in systemic sclerosis. In the primary screen, upon relaxin binding RXFP1 activation leads to the activation of adenylate cyclase (AC) via Gs. cAMP will activate PKA, which phosphorylates many signaling proteins. Thus, detection of cAMP increase is an easy and reliable indication of relaxin receptor activation. To screen for agonists of the relaxin receptor, a HEK293T cell line stably transfected with RXFP1 was used. RXFP1 activation was assayed by changes in cAMP levels as detected with a time-resolved fluorescence energy transfer (TR-FRET) cAMP detection kit. We conducted this followup assay to measure the effect of the lead candidates on cell health by measuring ATP levels (ATPLite). NIH Chemical Genomics Center [NCGC] NIH Molecular Libraries Probe Production Centers Network [MLPCN] MLPCN Grant: R03 MH085705-01A1 Assay Submitter (PI): Alexander Agoulnik
In this assay, the luciferase enzyme catalyzes the conversion of the added substrate D-luciferin to oxyluciferin and light with ATP. Thus, the emitted light is proportional to the ATP concentration. To evaluate the cytotoxic properties of the compounds, HEK293-RXFP1 cells were incubated with compounds for 72 h in growth media (DMEM 10% FBS, 1x Pen/Strep, 0.5 mg/mL G418) in 384-well format. After compound incubation, the levels of ATP in each well were measured with the addition of the ATPLite assay reagent.

Row | SMILES | Potency
1 | CN(C)CCOc1ccccc1C(=O)Nc1ccccc1C(=O)Nc1cccc(C(F)(F)F)c1 | inactive
2 | O=C(NCc1ccco1)c1ccccc1NC(=O)c1ccccc1NC(=O)C1CCCCC1 | inactive
3 | O=C(Nc1cccc(S(=O)(=O)C(F)(F)F)c1)c1ccccc1NC(=O)C1CCCCC1 | 14.9 µM (active)
4 | COc1ccccc1Nc1ccccc1C(=O)Nc1cccc(C(F)(F)F)c1 | 23.6 µM (active)
5 | O=C(Nc1cccc(C(F)(F)F)c1)c1ccccc1NC(=O)c1ccccc1OC(F)(F)F | inactive
6 | O=C(Nc1cccc(-c2cccc(C(F)(F)F)c2)c1)c1ccccc1NC(=O)C1CCCCC1 | 23.6 µM (active)
7 | O=C(Nc1cccc(C(F)(F)F)c1)c1ccccc1NC(=O)C1CCCCCC1 | 5.93 µM (active)
